Columns and labels:
Test in all cases: DAPPL (digital affinity profiling via proximity ligation, sequencing); 10 mM Tris-HCl pH 7.5, 50 mM NaCl, 1 mM DTT, 4% glycerol, room temperature, 30 min; GST-TFs on glutathione beads, 16-mer random dsDNA library, 0.1% formaldehyde crosslink after washing; high values mean tight binding
Conditions in all cases: protein: recombinant; tags: N-terminal GST; dsDNA, one strand shown
FEV = target: T1, FEV (Homo sapiens, UniProt Q99581 1-238)
T1 sequence: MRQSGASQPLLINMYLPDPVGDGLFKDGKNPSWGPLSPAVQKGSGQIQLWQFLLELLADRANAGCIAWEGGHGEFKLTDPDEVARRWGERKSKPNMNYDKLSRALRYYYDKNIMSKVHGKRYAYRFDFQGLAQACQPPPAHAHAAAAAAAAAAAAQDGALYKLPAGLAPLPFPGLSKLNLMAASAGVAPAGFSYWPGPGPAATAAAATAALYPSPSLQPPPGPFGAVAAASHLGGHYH
Outline: (§1)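 GST fusions of human transcription factors were expressed in yeast and captured with glutathione beads. Once given DNA barcodes and pooled alongside a tag-only sample, they were incubated for 30 min at room temperature with 200 nmole of a random double-stranded 16-mer DNA library in Tris/NaCl/DTT/glycerol buffer, then washed, crosslinked (0.1% formaldehyde), proximity-ligated, PCR-amplified and sequenced on an Illumina NextSeq500. The binding signal of each hexamer is its read frequency for a factor divided by its frequency for the tag-only sample.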

ETV5 = ETV5 (Homo sapiens, UniProt P41161 1-510)
ETV5, sequence (P41161 whole entry): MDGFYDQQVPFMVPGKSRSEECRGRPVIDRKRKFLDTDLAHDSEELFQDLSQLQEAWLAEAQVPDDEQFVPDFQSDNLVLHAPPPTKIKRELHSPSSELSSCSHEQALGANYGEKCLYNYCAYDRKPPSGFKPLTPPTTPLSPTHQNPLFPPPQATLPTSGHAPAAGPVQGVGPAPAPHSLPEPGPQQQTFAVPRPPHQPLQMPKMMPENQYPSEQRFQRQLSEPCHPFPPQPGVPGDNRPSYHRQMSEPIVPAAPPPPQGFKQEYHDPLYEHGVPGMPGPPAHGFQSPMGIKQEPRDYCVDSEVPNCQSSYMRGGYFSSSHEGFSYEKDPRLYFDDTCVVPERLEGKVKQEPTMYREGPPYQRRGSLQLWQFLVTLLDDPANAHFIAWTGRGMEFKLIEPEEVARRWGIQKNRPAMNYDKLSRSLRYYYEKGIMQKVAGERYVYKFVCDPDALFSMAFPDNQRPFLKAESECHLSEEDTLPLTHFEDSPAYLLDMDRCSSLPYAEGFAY
Outline: as §1

SPIC = target: T2, SPIC (Homo sapiens, UniProt Q8N5J4 1-248)
T2 sequence: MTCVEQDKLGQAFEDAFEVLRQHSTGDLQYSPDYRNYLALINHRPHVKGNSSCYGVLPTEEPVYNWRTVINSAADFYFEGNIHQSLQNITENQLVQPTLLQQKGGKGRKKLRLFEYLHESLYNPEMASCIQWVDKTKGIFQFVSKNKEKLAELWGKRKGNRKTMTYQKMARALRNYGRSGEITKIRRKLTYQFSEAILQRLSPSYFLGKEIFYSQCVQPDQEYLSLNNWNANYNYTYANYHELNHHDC
Outline: as §1

ELF4 = ELF4 (Homo sapiens, UniProt Q99607 1-663)
ELF4, sequence (Q99607 whole entry): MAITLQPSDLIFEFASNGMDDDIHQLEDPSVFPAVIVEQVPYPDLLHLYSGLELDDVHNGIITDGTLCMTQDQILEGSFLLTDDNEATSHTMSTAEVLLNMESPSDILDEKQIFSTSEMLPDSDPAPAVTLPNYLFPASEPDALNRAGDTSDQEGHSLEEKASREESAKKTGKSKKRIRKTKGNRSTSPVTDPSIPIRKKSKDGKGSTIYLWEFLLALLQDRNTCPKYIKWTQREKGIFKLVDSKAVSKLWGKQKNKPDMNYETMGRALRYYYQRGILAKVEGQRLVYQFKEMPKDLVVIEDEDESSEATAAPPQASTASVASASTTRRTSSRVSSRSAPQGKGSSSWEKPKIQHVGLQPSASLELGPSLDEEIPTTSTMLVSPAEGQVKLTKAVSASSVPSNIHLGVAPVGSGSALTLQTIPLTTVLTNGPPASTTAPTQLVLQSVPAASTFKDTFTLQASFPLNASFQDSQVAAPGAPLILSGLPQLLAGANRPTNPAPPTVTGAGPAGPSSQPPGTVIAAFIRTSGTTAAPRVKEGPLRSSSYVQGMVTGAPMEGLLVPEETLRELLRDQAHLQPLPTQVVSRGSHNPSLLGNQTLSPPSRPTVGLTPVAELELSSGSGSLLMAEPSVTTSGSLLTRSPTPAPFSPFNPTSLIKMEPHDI
Outline: as §1

ELK4 = target: T3, ELK4 (Homo sapiens, UniProt P28324-2 1-405)
T3 sequence: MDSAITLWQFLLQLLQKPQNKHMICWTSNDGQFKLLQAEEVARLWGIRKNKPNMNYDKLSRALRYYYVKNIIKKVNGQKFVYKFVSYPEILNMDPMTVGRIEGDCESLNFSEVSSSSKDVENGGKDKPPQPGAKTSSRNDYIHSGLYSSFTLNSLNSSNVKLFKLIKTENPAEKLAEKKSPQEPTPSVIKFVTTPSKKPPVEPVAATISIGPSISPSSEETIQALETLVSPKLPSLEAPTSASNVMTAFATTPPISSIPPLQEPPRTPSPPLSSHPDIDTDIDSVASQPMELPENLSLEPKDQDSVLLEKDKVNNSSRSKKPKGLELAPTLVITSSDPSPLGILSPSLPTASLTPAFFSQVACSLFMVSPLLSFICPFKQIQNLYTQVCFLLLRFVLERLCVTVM
Outline: as §1

ETV2 = target: T4, ETV2 (Homo sapiens, UniProt O00321 1-342)
T4 sequence: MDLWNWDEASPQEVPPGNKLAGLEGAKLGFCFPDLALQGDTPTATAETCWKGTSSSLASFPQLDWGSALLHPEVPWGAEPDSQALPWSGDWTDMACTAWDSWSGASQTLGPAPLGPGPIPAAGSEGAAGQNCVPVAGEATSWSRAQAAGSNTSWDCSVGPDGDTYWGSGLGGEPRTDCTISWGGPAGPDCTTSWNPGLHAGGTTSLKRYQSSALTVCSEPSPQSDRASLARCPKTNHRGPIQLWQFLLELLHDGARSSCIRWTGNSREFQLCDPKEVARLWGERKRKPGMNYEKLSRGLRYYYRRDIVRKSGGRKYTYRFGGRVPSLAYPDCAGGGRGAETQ
Outline: as §1

ELF3 = target: T5, ELF3 (Homo sapiens, UniProt P78545 1-371)
T5 sequence: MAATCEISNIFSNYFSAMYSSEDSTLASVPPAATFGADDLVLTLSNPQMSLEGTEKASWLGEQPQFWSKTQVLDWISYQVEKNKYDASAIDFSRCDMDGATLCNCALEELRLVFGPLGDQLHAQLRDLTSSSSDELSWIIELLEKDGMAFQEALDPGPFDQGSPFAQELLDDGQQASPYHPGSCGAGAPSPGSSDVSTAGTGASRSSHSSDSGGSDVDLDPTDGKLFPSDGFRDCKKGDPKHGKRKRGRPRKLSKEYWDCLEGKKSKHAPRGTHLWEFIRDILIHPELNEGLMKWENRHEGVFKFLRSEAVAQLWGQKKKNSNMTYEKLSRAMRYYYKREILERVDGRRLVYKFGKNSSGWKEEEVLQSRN
Outline: as §1

ETV1 = ETV1 (Homo sapiens, UniProt P50549 1-477)
ETV1, sequence (P50549 whole entry): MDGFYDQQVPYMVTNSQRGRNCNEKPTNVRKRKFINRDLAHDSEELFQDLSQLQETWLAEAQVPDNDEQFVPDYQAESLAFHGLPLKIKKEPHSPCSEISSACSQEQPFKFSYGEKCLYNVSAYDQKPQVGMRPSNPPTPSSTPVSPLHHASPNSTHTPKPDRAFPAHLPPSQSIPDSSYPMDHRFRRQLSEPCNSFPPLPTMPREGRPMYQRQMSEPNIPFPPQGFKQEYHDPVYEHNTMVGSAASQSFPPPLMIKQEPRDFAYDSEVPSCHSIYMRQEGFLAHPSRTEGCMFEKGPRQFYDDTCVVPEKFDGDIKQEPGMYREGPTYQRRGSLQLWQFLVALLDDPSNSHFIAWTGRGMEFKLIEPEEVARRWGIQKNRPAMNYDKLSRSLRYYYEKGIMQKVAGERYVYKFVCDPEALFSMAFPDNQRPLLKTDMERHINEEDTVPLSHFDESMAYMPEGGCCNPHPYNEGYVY
Outline: as §1

ERF = target: T6, ERF (Homo sapiens, UniProt P50548 1-548)
T6 sequence: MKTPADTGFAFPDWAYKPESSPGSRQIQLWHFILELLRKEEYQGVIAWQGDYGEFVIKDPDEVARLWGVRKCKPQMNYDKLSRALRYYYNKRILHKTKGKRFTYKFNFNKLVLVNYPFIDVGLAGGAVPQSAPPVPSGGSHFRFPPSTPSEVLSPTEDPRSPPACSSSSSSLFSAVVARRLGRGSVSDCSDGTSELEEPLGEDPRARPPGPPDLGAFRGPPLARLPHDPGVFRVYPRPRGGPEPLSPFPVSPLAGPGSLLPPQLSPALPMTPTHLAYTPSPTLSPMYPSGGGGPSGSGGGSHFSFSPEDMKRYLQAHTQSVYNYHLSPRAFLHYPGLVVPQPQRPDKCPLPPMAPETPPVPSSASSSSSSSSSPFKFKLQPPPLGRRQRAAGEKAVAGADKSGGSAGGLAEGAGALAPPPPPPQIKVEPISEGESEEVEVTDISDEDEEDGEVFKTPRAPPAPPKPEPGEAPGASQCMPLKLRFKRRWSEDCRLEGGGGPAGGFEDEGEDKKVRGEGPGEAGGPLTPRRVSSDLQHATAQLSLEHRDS
Outline: as §1

ETV3L = target: T7, ETV3L (Homo sapiens, UniProt Q6ZN32 1-361)
T7 sequence: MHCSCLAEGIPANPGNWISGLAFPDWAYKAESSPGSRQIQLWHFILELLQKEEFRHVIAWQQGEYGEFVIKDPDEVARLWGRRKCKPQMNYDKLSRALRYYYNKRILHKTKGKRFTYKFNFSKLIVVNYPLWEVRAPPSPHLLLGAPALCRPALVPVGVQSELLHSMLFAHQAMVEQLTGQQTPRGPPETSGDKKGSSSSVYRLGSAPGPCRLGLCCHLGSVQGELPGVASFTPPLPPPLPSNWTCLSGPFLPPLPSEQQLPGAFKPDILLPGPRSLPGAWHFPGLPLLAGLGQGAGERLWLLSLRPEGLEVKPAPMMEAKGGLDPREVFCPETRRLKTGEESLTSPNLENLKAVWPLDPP
Outline: as §1

ETS2 = target: T8, ETS2 (Homo sapiens, UniProt P15036 1-469)
T8 sequence: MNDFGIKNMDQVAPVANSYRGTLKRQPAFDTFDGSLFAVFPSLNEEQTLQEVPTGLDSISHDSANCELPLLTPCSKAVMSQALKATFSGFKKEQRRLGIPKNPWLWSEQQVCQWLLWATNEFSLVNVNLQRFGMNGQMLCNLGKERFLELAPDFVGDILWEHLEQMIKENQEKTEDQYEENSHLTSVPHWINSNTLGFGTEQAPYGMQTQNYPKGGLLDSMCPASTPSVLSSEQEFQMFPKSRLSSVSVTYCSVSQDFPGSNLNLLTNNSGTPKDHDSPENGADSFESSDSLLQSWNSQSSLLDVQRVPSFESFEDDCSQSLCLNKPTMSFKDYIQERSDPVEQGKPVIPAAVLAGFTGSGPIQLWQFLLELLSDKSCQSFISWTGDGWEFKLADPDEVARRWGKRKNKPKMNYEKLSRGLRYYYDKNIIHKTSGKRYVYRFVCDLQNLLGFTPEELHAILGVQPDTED
Outline: as §1

SPDEF = target: T9, SPDEF (Homo sapiens, UniProt O95238 1-335)
T9 sequence: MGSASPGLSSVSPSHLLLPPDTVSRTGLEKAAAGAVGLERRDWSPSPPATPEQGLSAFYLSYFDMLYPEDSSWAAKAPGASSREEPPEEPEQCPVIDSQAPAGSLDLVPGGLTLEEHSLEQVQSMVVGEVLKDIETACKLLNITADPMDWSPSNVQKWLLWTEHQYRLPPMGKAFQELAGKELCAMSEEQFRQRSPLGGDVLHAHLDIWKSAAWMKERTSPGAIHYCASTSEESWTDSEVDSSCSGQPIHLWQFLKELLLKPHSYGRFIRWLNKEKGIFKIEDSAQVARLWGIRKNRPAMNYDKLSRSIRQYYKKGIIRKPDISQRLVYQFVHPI
Outline: as §1

ETV7 = target: T10, ETV7 (Homo sapiens, UniProt Q9Y603 1-341)
T10 sequence: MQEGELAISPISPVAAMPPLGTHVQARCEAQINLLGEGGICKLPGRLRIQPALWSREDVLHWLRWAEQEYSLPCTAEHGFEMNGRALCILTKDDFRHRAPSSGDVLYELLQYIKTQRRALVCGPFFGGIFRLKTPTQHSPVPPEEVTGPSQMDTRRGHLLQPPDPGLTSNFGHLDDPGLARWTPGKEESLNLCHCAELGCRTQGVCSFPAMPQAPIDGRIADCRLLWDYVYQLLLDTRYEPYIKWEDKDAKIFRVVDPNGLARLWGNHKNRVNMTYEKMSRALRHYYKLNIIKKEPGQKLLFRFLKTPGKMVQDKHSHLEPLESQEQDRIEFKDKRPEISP
Outline: as §1

ELF5 = target: T11, ELF5 (Homo sapiens, UniProt Q9UKW6-2 1-255)
T11 sequence: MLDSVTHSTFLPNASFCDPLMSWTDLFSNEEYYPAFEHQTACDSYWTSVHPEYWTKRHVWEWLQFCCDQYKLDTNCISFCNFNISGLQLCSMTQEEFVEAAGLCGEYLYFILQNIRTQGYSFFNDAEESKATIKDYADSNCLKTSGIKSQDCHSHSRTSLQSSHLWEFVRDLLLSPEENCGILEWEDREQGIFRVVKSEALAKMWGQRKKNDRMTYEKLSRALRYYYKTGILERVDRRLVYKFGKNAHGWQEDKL
Outline: as §1

ETV3 = target: T12, ETV3 (Homo sapiens, UniProt P41162-2 1-143)
T12 sequence: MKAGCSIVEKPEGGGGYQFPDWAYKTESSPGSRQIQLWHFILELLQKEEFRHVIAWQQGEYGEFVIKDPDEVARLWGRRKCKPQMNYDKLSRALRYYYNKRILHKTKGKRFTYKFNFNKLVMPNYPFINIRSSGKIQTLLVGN
Outline: as §1

ETV6 = ETV6 (Homo sapiens, UniProt P41212 1-452)
ETV6, sequence (P41212 whole entry): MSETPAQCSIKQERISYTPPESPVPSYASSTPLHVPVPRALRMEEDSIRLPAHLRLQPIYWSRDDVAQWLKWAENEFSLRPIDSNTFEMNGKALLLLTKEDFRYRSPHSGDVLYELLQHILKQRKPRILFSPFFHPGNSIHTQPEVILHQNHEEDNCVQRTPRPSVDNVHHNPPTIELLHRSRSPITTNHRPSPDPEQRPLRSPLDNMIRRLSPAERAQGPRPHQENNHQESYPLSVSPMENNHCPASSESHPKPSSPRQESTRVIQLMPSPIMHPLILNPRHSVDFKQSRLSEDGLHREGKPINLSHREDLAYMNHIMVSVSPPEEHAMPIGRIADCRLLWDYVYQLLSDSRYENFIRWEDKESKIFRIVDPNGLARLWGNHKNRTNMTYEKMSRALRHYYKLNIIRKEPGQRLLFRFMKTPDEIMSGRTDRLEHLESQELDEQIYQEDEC
Outline: as §1

Sequence | binding signal (FEV) | binding signal (ETV5) | binding signal (SPIC) | binding signal (ELF4) | binding signal (ELK4) | binding signal (ETV2) | binding signal (ELF3) | binding signal (ETV1) | binding signal (ERF) | binding signal (ETV3L) | binding signal (ETS2) | binding signal (SPDEF) | binding signal (ETV7) | binding signal (ELF5) | binding signal (ETV3) | binding signal (ETV6)
GATGCG | 1.15 fold enrichment (6-mer frequency, TF over GST control) | 1.14 fold enrichment (6-mer frequency, TF over GST control) | 1.24 fold enrichment (6-mer frequency, TF over GST control) | 1.14 fold enrichment (6-mer frequency, TF over GST control) | 1.32 fold enrichment (6-mer frequency, TF over GST control) | 1.16 fold enrichment (6-mer frequency, TF over GST control) | 1.11 fold enrichment (6-mer frequency, TF over GST control) | 1.06 fold enrichment (6-mer frequency, TF over GST control) | 1.17 fold enrichment (6-mer frequency, TF over GST control) | 1.25 fold enrichment (6-mer frequency, TF over GST control) | 1.2 fold enrichment (6-mer frequency, TF over GST control) | 1.25 fold enrichment (6-mer frequency, TF over GST control) | 1.22 fold enrichment (6-mer frequency, TF over GST control) | 1.1 fold enrichment (6-mer frequency, TF over GST control) | 1.23 fold enrichment (6-mer frequency, TF over GST control) | 1.12 fold enrichment (6-mer frequency, TF over GST control)
CCCTGC | 1.14 fold enrichment (6-mer frequency, TF over GST control) | 1.18 fold enrichment (6-mer frequency, TF over GST control) | 1.25 fold enrichment (6-mer frequency, TF over GST control) | 1.38 fold enrichment (6-mer frequency, TF over GST control) | 1.21 fold enrichment (6-mer frequency, TF over GST control) | 1.05 fold enrichment (6-mer frequency, TF over GST control) | 1.12 fold enrichment (6-mer frequency, TF over GST control) | 1.22 fold enrichment (6-mer frequency, TF over GST control) | 1.18 fold enrichment (6-mer frequency, TF over GST control) | 1.18 fold enrichment (6-mer frequency, TF over GST control) | 1.12 fold enrichment (6-mer frequency, TF over GST control) | 1.11 fold enrichment (6-mer frequency, TF over GST control) | 1.22 fold enrichment (6-mer frequency, TF over GST control) | 1.2 fold enrichment (6-mer frequency, TF over GST control) | 1.22 fold enrichment (6-mer frequency, TF over GST control) | 1.2 fold enrichment (6-mer frequency, TF over GST control)
CAATCA | 1.11 fold enrichment (6-mer frequency, TF over GST control) | 1.15 fold enrichment (6-mer frequency, TF over GST control) | 1.19 fold enrichment (6-mer frequency, TF over GST control) | 1.16 fold enrichment (6-mer frequency, TF over GST control) | 1.04 fold enrichment (6-mer frequency, TF over GST control) | 1.15 fold enrichment (6-mer frequency, TF over GST control) | 1.12 fold enrichment (6-mer frequency, TF over GST control) | 1.13 fold enrichment (6-mer frequency, TF over GST control) | 1.19 fold enrichment (6-mer frequency, TF over GST control) | 1.2 fold enrichment (6-mer frequency, TF over GST control) | 1.13 fold enrichment (6-mer frequency, TF over GST control) | 1.07 fold enrichment (6-mer frequency, TF over GST control) | 1.04 fold enrichment (6-mer frequency, TF over GST control) | 1.1 fold enrichment (6-mer frequency, TF over GST control) | 1.1 fold enrichment (6-mer frequency, TF over GST control) | 1.16 fold enrichment (6-mer frequency, TF over GST control)

From article PMC7862700, “An all-to-all approach to the identification of sequence-specific readers for epigenetic DNA modifications on cytosine”
